{"source": "paper PMC7819943", "about": "“Rice protein-binding microarrays: a tool to detect cis-acting elements near promoter regions in rice”", "note": "The full ranking holds about 68,000 sequences; the median of “fluorescence intensity (a.u.)” is about 9,100, and the highest 2% start at about 16,000. Many of the other results were omitted from the sample, so the highest values are more common in it than they were."}
{"biological_target": "OsWRKY34 (Oryza sativa, UniProt Q0JBA9 1-250)", "sequence (Q0JBA9 entry or part of it)": "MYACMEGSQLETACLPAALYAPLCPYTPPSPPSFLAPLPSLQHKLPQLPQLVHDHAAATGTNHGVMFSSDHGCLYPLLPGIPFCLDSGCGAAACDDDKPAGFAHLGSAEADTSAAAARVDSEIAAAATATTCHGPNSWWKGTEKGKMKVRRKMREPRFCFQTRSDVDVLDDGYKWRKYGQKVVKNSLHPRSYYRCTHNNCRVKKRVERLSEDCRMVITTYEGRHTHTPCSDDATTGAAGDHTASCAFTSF", "assay": "protein-binding microarray (RPBM); PBS, 2% BSA, 51.3 ng/ul salmon testes DNA, 50 uM zinc acetate, 200 nM TF, 25 C, 1 h; high values mean tight binding", "details": "protein: recombinant; tags: N-terminal polyhistidine and DsRed monomer fusion (pET32a); label: CyDye5-dUTP incorporated in the synthesized complementary strand; 3' TTTTT single-stranded linker to array surface; dsDNA, one strand shown", "how_it_was_run": "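A custom Agilent array was converted to double-stranded form by primer extension with Cy5-dUTP and blocked with 2% BSA. Protein at 200 nM in PBS with 2% BSA, salmon testes DNA and 50 µM zinc acetate was applied for 1 h at 25 °C, followed by washing. The proteins were polyhistidine–DsRed N-terminal fusions of transcription factors, expressed in E. coli BL21-CodonPlus and Ni–NTA-purified. The binding signal is per-feature fluorescence intensity (arbitrary units) from an Axon 4000B scanner.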"}
{"sequence": "ATTTAAAATAGTTTGACTTTGACCAAAGTCAAAACATCTTCGGAGTCACCTAGTGCAG", "binding signal": "13500 fluorescence intensity (a.u.)"}
{"sequence": "TCATGATGAATCGGGGTGGTGGAGGTTTGCTTGTTATGGTCGGAGTCACCTAGTGCAG", "binding signal": "11000 fluorescence intensity (a.u.)"}
{"sequence": "ATGCTCCTACTTTCCTTTGCTGTATATATTACTCCATTTGCGGAGTCACCTAGTGCAG", "binding signal": "8260 fluorescence intensity (a.u.)"}
{"sequence": "ATTTAGGGAAATTATAACCATGCCACTCTGTCGTGTTTTCCGGAGTCACCTAGTGCAG", "binding signal": "9180 fluorescence intensity (a.u.)"}
{"sequence": "TTTTCCAAACTTCCAACTTTCTATCACATCAAACCTTTCACGGAGTCACCTAGTGCAG", "binding signal": "8100 fluorescence intensity (a.u.)"}
{"sequence": "CTGTGTTTTCTATTTTTCTCTGTTTTACATCTATCTTCTTCGGAGTCACCTAGTGCAG", "binding signal": "19100 fluorescence intensity (a.u.)"}
{"sequence": "AGATTTGGTTTTTTAGGCCGGTTTTTCGTTTTGTCGCCCTCGGAGTCACCTAGTGCAG", "binding signal": "8750 fluorescence intensity (a.u.)"}
{"sequence": "GGTTTCTTGGATTGGGCTGTGGCTGGCGTTGGTCGGAGGACGGAGTCACCTAGTGCAG", "binding signal": "19100 fluorescence intensity (a.u.)"}
{"sequence": "CCACTTTAGATCCCAAATTATATATGGTCGAGTTCTTTTCCGGAGTCACCTAGTGCAG", "binding signal": "9470 fluorescence intensity (a.u.)"}
{"sequence": "GGCGGCGCGGGTTTAGCGGGATGGGGAGGCGGCGAGTGGCCGGAGTCACCTAGTGCAG", "binding signal": "8140 fluorescence intensity (a.u.)"}
{"sequence": "CATATGTTTACACCCAAATTTGGCACCTAGGATTAAAATACGGAGTCACCTAGTGCAG", "binding signal": "8350 fluorescence intensity (a.u.)"}
{"sequence": "CTCTATATAAGCCCCACAATGCCCACCACCAGCTTGTCACCGGAGTCACCTAGTGCAG", "binding signal": "8230 fluorescence intensity (a.u.)"}
{"sequence": "GTTTTACACTATTCACGTTCAACGTTTGACCGTTCGTCTTCGGAGTCACCTAGTGCAG", "binding signal": "13400 fluorescence intensity (a.u.)"}
{"sequence": "GACCTTATTTGCATTGATTGACCTTATTTGCATTGATTTTCGGAGTCACCTAGTGCAG", "binding signal": "19700 fluorescence intensity (a.u.)"}
{"sequence": "CACGAAGCCAGTCTAACCGCCATGTGTGGGCTTGTTTGACCGGAGTCACCTAGTGCAG", "binding signal": "8700 fluorescence intensity (a.u.)"}
{"sequence": "AGCGCGTCGCTTTCTTTCTTTCTTTCAGTTTTTTTTTTCCCGGAGTCACCTAGTGCAG", "binding signal": "10500 fluorescence intensity (a.u.)"}
{"sequence": "ACCTTGGACAACTGACTTCTCTACAGACATTAACCTTTTTCGGAGTCACCTAGTGCAG", "binding signal": "8730 fluorescence intensity (a.u.)"}
{"sequence": "TATATCACATTTAATTATTTTTCCCATGTTCTTGTTTTAACGGAGTCACCTAGTGCAG", "binding signal": "9480 fluorescence intensity (a.u.)"}
{"sequence": "GCTGTGGCGGAGGTGGGGAGGTGGAGGTGGAGGGGAGATGCGGAGTCACCTAGTGCAG", "binding signal": "24600 fluorescence intensity (a.u.)"}
{"sequence": "ATCCCGTTGCGTCCCATTTTCCTCGCCCTCGTCGCTAGTTCGGAGTCACCTAGTGCAG", "binding signal": "11200 fluorescence intensity (a.u.)"}
{"sequence": "CCGCTGTCGTCGTCTCGTCTCTGTGTGTGTGTCTCCATCACGGAGTCACCTAGTGCAG", "binding signal": "8280 fluorescence intensity (a.u.)"}
{"sequence": "ATTTATAGAGGTTGGGTGTGCATGTGTGGTGAGCATATTTCGGAGTCACCTAGTGCAG", "binding signal": "8820 fluorescence intensity (a.u.)"}
{"sequence": "CTCCGTAAGCTCCAGCCCACTGCCACCGCTGCTCCAGCTACGGAGTCACCTAGTGCAG", "binding signal": "8250 fluorescence intensity (a.u.)"}
{"sequence": "GGTGGGTTTCGTGGTACGGCTCGCTCTCGTGGTGGGGAATCGGAGTCACCTAGTGCAG", "binding signal": "19700 fluorescence intensity (a.u.)"}
{"sequence": "CCGAATCCGGCCACCCCGCCGCCTCCACGCGCATCACCGCCGGAGTCACCTAGTGCAG", "binding signal": "11100 fluorescence intensity (a.u.)"}
{"sequence": "AAAATCTGTCATCGTCGTATCATGCATGTCGAATGTTTTGCGGAGTCACCTAGTGCAG", "binding signal": "8380 fluorescence intensity (a.u.)"}
{"sequence": "CAGAGTGCAAGCCAATCATCGCCACCACGCTACGCTACACCGGAGTCACCTAGTGCAG", "binding signal": "8130 fluorescence intensity (a.u.)"}
{"sequence": "CGCCGCCGCATCTCCTCCTTCCTCTCTTGGCAACTGTCGGCGGAGTCACCTAGTGCAG", "binding signal": "8300 fluorescence intensity (a.u.)"}
{"sequence": "TGTTCTGTGAGAATAGTTTCGTCCGTCTTGTTTTCTCCTGCGGAGTCACCTAGTGCAG", "binding signal": "8470 fluorescence intensity (a.u.)"}
{"sequence": "GTATGCATTATTATGCTGATTAATTTGGCCTGGTTATTTGCGGAGTCACCTAGTGCAG", "binding signal": "8160 fluorescence intensity (a.u.)"}
{"sequence": "TTTCATCAATTGCCTCTTGTATCAGCTACTATGCAATATACGGAGTCACCTAGTGCAG", "binding signal": "8850 fluorescence intensity (a.u.)"}
{"sequence": "TACTGCCTCTCTCTGACCCCATTGACCAACTCCGTTGACCCGGAGTCACCTAGTGCAG", "binding signal": "15800 fluorescence intensity (a.u.)"}
{"sequence": "CGACGCGCCATCGCCTCGCCTCTCACCTACTGCCTCGTCCCGGAGTCACCTAGTGCAG", "binding signal": "8820 fluorescence intensity (a.u.)"}
{"sequence": "GAAGTGATGAATATATTAAACTGGTTTGGCTATTATTTCCCGGAGTCACCTAGTGCAG", "binding signal": "8360 fluorescence intensity (a.u.)"}
{"sequence": "CCAGCCCACTGATTCCTCACCGAATTTTTTCATTTTTTTTCGGAGTCACCTAGTGCAG", "binding signal": "9700 fluorescence intensity (a.u.)"}
{"sequence": "ATTTTCTTTAAGAGATGTTCTTGTCTGTTGTCAGGTTTGTCGGAGTCACCTAGTGCAG", "binding signal": "9670 fluorescence intensity (a.u.)"}
{"sequence": "GAGGGGTTTCATTGTTATTTTTGGGTAATCCAAATTTACACGGAGTCACCTAGTGCAG", "binding signal": "16300 fluorescence intensity (a.u.)"}
{"sequence": "CTCCCGCCGCGACTCGCCGCCGCGCGCGGCATCTCCGGCCCGGAGTCACCTAGTGCAG", "binding signal": "8820 fluorescence intensity (a.u.)"}
{"sequence": "GGCGGCGGTGATTCGGGGATGCGGCGCGGCGGGGAGGAGGCGGAGTCACCTAGTGCAG", "binding signal": "10100 fluorescence intensity (a.u.)"}
{"sequence": "TCAGGCTCTCACTCGCGCTGCATGCCACACTGCTTCTTCTCGGAGTCACCTAGTGCAG", "binding signal": "16400 fluorescence intensity (a.u.)"}
{"sequence": "ATAGGTGCCGGTTCTATTTTGGTATAGGGGTCGGTTGTTTCGGAGTCACCTAGTGCAG", "binding signal": "11700 fluorescence intensity (a.u.)"}
{"sequence": "AGAGACTGGTGATGGACTTTACTCTTTTCTTCTCCAACACCGGAGTCACCTAGTGCAG", "binding signal": "8330 fluorescence intensity (a.u.)"}
{"sequence": "GTTTTTTAATAGATAACGCCGTTGACTTTTTTTCACATGTCGGAGTCACCTAGTGCAG", "binding signal": "21500 fluorescence intensity (a.u.)"}
{"sequence": "ACGCTGCCGTCTCATTTCGCTTTCGTAGAACTTGCTCCAGCGGAGTCACCTAGTGCAG", "binding signal": "8500 fluorescence intensity (a.u.)"}
{"sequence": "TCTGACACCTATCTCTCCTGGATTCTCCATGCTTTCTTTCCGGAGTCACCTAGTGCAG", "binding signal": "10300 fluorescence intensity (a.u.)"}
